Source: PubChem BioAssay (NCI)
Compounds without any hit were thinned out: in the full panel of roughly 83,000, 20% have a hit.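 Percent growth is the endpoint: 0 to 100 indicates growth inhibition (40 means 60% inhibition), 0 means no net growth, and negative values indicate cell death.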 Calls of active or inactive are those of the source. How the source made its calls: active means growth percent below 10; inactive means the rest.

Legend:
Experiment in all cases: NCI-60 one-dose screen, 48 h (100 = growth as untreated, 0 = no growth, -100 = all killed)
Settings in all cases: 10 µM unless noted
RPMI-8226 leukemia = test system: RPMI-8226 leukemia
OVCAR-8 ovarian = test system: OVCAR-8 ovarian
OVCAR-5 ovarian = test system: OVCAR-5 ovarian
OVCAR-4 ovarian = test system: OVCAR-4 ovarian
SK-OV-3 ovarian = test system: SK-OV-3 ovarian
IGROV1 ovarian = test system: IGROV1 ovarian
OVCAR-3 ovarian = test system: OVCAR-3 ovarian
HS 578T breast = test system: HS 578T breast
NCI/ADR-RES ovarian = test system: NCI/ADR-RES ovarian
T-47D breast = test system: T-47D breast

Measured: growth

COc1ccc(C2CC(c3ccc(OC)c(OC)c3)=NN2C(=O)c2cc(OC)c(OC)c(OC)c2)c(OC)c1 (stereo not given)
inactive: RPMI-8226 leukemia 92.4% | OVCAR-8 ovarian 91.2% | OVCAR-5 ovarian 93% | OVCAR-4 ovarian 74.7% | SK-OV-3 ovarian 65.6% | IGROV1 ovarian 61.6% | OVCAR-3 ovarian 52.9% | HS 578T breast 49.6% | NCI/ADR-RES ovarian 53.2% | T-47D breast 82%

COc1ccc(Cn2c(NCCCN(C)C)nc(=O)n(Cc3ccc(F)cc3)c2=O)cc1
inactive: RPMI-8226 leukemia 95.7% | OVCAR-8 ovarian 98.9% | OVCAR-5 ovarian 109% | OVCAR-4 ovarian 93.1% | SK-OV-3 ovarian 86.3% | IGROV1 ovarian 84.7% | OVCAR-3 ovarian 87% | HS 578T breast 93.3% | NCI/ADR-RES ovarian 109% | T-47D breast 83.4%

C/C(=N/N=C(N)N)c1ccc(N)cc1
inactive: RPMI-8226 leukemia 190% | OVCAR-8 ovarian 111% | OVCAR-5 ovarian 105% | OVCAR-4 ovarian 100% | SK-OV-3 ovarian 105% | OVCAR-3 ovarian 93.1% | HS 578T breast 73.3% | NCI/ADR-RES ovarian 103% | T-47D breast 94.7%
active: IGROV1 ovarian -12.3%

O=C1C(Cl)=C(N=Nc2c(Cl)c(O)c3ccccc3c2O)C(=O)c2ccccc21
inactive: RPMI-8226 leukemia 69.2% | OVCAR-8 ovarian 79.1% | OVCAR-5 ovarian 121% | OVCAR-4 ovarian 72.3% | SK-OV-3 ovarian 89.8% | IGROV1 ovarian 60.1% | OVCAR-3 ovarian 24.3% | HS 578T breast 55.3% | NCI/ADR-RES ovarian 73.8% | T-47D breast 66.9%

O=C(C(=O)N1CCCCC1)c1ccc(OC2OC(CO)C(O)C(O)C2O)cc1 (stereo not given)
inactive: RPMI-8226 leukemia 103% | OVCAR-8 ovarian 95.9% | OVCAR-5 ovarian 113% | OVCAR-4 ovarian 108% | SK-OV-3 ovarian 105% | IGROV1 ovarian 86.7% | OVCAR-3 ovarian 107% | HS 578T breast 110% | NCI/ADR-RES ovarian 103% | T-47D breast 99.6%

COc1ccc2[nH]cc(/C=C3/C(=O)Nc4ccc(F)cc43)c2c1
inactive: RPMI-8226 leukemia 62.4% | OVCAR-8 ovarian 84.1% | OVCAR-5 ovarian 88.5% | OVCAR-4 ovarian 75.6% | SK-OV-3 ovarian 104% | IGROV1 ovarian 98.2% | OVCAR-3 ovarian 108% | HS 578T breast 72.6% | NCI/ADR-RES ovarian 84.9% | T-47D breast 92.2%

CCC1=C(c2ccc(OC)cc2)C(C)Oc2cc(OC(C)=O)ccc21 (stereo not given)
inactive: RPMI-8226 leukemia 75.6% | OVCAR-8 ovarian 68.8% | OVCAR-5 ovarian 128% | OVCAR-4 ovarian 72.4% | SK-OV-3 ovarian 80.6% | IGROV1 ovarian 104% | OVCAR-3 ovarian 86.9% | HS 578T breast 83.5% | NCI/ADR-RES ovarian 75.6% | T-47D breast 65.4%

Nc1nc(N)c([N+](=O)[O-])c(=O)[nH]1
inactive: RPMI-8226 leukemia 97.4% | OVCAR-8 ovarian 106% | OVCAR-5 ovarian 100% | OVCAR-4 ovarian 114% | SK-OV-3 ovarian 100% | IGROV1 ovarian 110% | OVCAR-3 ovarian 108% | HS 578T breast 100% | NCI/ADR-RES ovarian 101% | T-47D breast 92.2%

c1csc([C@@H]2C[C@@H]3Cc4ccc5ccccc5c4N2O3)c1
inactive: RPMI-8226 leukemia 95.5% | OVCAR-8 ovarian 96.9% | OVCAR-5 ovarian 89.9% | OVCAR-4 ovarian 87.7% | SK-OV-3 ovarian 102% | IGROV1 ovarian 105% | OVCAR-3 ovarian 102% | HS 578T breast 101% | NCI/ADR-RES ovarian 97.7% | T-47D breast 98.8%

CCOc1nc(-c2ccccc2)cc2c(O)c(C(=O)n3nc(C)cc3C)[nH]c(=O)c12
inactive: RPMI-8226 leukemia 103% | OVCAR-8 ovarian 101% | OVCAR-5 ovarian 106% | OVCAR-4 ovarian 100% | SK-OV-3 ovarian 102% | IGROV1 ovarian 97.4% | OVCAR-3 ovarian 112% | HS 578T breast 115% | NCI/ADR-RES ovarian 111% | T-47D breast 107%

COC1CC2CCC(C)C(O)(O2)C(=O)C(=O)N2CCCCC2C(=O)OC(C(C)CC2CCC(O)C(OC)C2)CC(=O)C(C)C=C(C)C(O)C(OC)C(=O)C(C)CC(C)/C=C/C=C/C=C1C (stereo not given)
inactive: RPMI-8226 leukemia 23.5% | OVCAR-8 ovarian 38.2% | OVCAR-5 ovarian 59.2% | OVCAR-4 ovarian 34.5% | SK-OV-3 ovarian 52.9% | IGROV1 ovarian 15.5% | OVCAR-3 ovarian 50% | HS 578T breast 45.2% | NCI/ADR-RES ovarian 49.1% | T-47D breast 31.1%

NC(=O)c1ncn([C@@H]2O[C@H](CO)[C@@H](O)[C@H]2O)n1
inactive: RPMI-8226 leukemia 87.2% | OVCAR-8 ovarian 72.7% | OVCAR-5 ovarian 102% | OVCAR-4 ovarian 92.2% | SK-OV-3 ovarian 96.8% | IGROV1 ovarian 98.9% | OVCAR-3 ovarian 103% | HS 578T breast 113% | NCI/ADR-RES ovarian 88% | T-47D breast 89%

COc1ccc(-n2nnc(C(=O)O)c2-c2cc(OC)c(OC)c(OC)c2)cc1
inactive: RPMI-8226 leukemia 99.5% | OVCAR-8 ovarian 100% | OVCAR-5 ovarian 103% | OVCAR-4 ovarian 109% | SK-OV-3 ovarian 99.1% | IGROV1 ovarian 116% | OVCAR-3 ovarian 119% | HS 578T breast 102% | NCI/ADR-RES ovarian 109% | T-47D breast 104%

COc1ccc2c(c1)/C(=C\c1c[nH]c3ccc(F)cc13)C(=O)N2
inactive: RPMI-8226 leukemia 61.5% | OVCAR-8 ovarian 81.9% | OVCAR-5 ovarian 100% | OVCAR-4 ovarian 65.1% | SK-OV-3 ovarian 93.4% | IGROV1 ovarian 69.5% | OVCAR-3 ovarian 83.7% | HS 578T breast 99.9% | NCI/ADR-RES ovarian 85.2% | T-47D breast 42.8%

O=C(Nc1ccc(OCc2nnc(-c3ccccc3)o2)c(F)c1)Nc1ccc(Cl)c(C(F)(F)F)c1
inactive: OVCAR-8 ovarian 24.5% | OVCAR-5 ovarian 64.5% | OVCAR-4 ovarian 26.8% | SK-OV-3 ovarian 52.4% | IGROV1 ovarian 36.3% | OVCAR-3 ovarian 15.4% | HS 578T breast 35.6% | NCI/ADR-RES ovarian 17.8% | T-47D breast 14.9%
active: RPMI-8226 leukemia -21%

CC(c1cc(Cl)ccc1O)c1cc(Cl)ccc1O
inactive: RPMI-8226 leukemia 20.9% | OVCAR-8 ovarian 46.5% | OVCAR-5 ovarian 70.7% | OVCAR-4 ovarian 39.3% | SK-OV-3 ovarian 27.3% | OVCAR-3 ovarian 28.2% | HS 578T breast 10.6% | T-47D breast 89.9%
active: IGROV1 ovarian -7.07% | NCI/ADR-RES ovarian -1.24%

CC/C(=C\c1ccc(N(C)C)cc1)c1nc2ccccc2c(=O)[nH]1
inactive: RPMI-8226 leukemia 79.4% | OVCAR-8 ovarian 106% | OVCAR-5 ovarian 92.9% | OVCAR-4 ovarian 95.8% | SK-OV-3 ovarian 109% | IGROV1 ovarian 66.4% | OVCAR-3 ovarian 116% | HS 578T breast 328% | NCI/ADR-RES ovarian 98.3% | T-47D breast 79.2%

C[C@@H]1CC[C@H]2[C@@H](C)C(O)O[C@@H]3O[C@]4(C)CC[C@@H]1[C@]32OO4 (stereo not given in full)
active: RPMI-8226 leukemia 3.35% | NCI/ADR-RES ovarian 9.21%
inactive: OVCAR-8 ovarian 19.2% | OVCAR-5 ovarian 26.5% | OVCAR-4 ovarian 40.2% | SK-OV-3 ovarian 95.4% | IGROV1 ovarian 38.9% | OVCAR-3 ovarian 30.1% | HS 578T breast 46.4% | T-47D breast 36.3%

COc1ccc(Nc2nccc(N3CCN(c4c5ccc(Cl)cc5nc5ccc(OC)cc45)CC3)n2)cc1
inactive: RPMI-8226 leukemia 29.5% | OVCAR-8 ovarian 73.2% | OVCAR-5 ovarian 97.1% | OVCAR-4 ovarian 46.6% | SK-OV-3 ovarian 107% | IGROV1 ovarian 75.7% | OVCAR-3 ovarian 67.5% | HS 578T breast 80.3% | NCI/ADR-RES ovarian 75.9% | T-47D breast 48.7%

Oc1ccc(Cc2ccc(O)c(C3CC(c4ccc(Cl)cc4)=NN3)c2)cc1C1CC(c2ccc(Cl)cc2)=NN1 (stereo not given)
inactive: RPMI-8226 leukemia 17.4% | OVCAR-8 ovarian 15.8% | OVCAR-5 ovarian 37.8% | OVCAR-4 ovarian 43.5% | SK-OV-3 ovarian 50.5% | IGROV1 ovarian 18.5% | HS 578T breast 13.8% | T-47D breast 38.3%
active: OVCAR-3 ovarian 10% | NCI/ADR-RES ovarian 4.68%

O=C(CCc1nnc(SCc2ccccc2)s1)c1nc2ccccc2[nH]1
inactive: RPMI-8226 leukemia 82.9% | OVCAR-8 ovarian 98.7% | OVCAR-5 ovarian 99.2% | OVCAR-4 ovarian 85.7% | SK-OV-3 ovarian 103% | IGROV1 ovarian 103% | OVCAR-3 ovarian 106% | HS 578T breast 106% | NCI/ADR-RES ovarian 87.1% | T-47D breast 95%

CCn1c2c(c3ccccc31)SC1c3cccn3CCN1C2=S (stereo not given)
inactive: RPMI-8226 leukemia 76.7% | OVCAR-8 ovarian 94.4% | OVCAR-5 ovarian 104% | OVCAR-4 ovarian 54.5% | SK-OV-3 ovarian 99.9% | IGROV1 ovarian 80% | OVCAR-3 ovarian 100% | HS 578T breast 81.2% | NCI/ADR-RES ovarian 102% | T-47D breast 41.9%

Nc1ccc(C2=Nc3cccc4cccc(c34)S2)cc1
active: T-47D breast 8.57%
inactive: RPMI-8226 leukemia 81.8% | OVCAR-8 ovarian 93.6% | OVCAR-5 ovarian 73.2% | OVCAR-4 ovarian 85.3% | SK-OV-3 ovarian 103% | IGROV1 ovarian 67.5% | OVCAR-3 ovarian 87.9% | HS 578T breast 92.2% | NCI/ADR-RES ovarian 107%

C=C(C[C@](O)(C(=O)/C=C/c1ccc(Cl)cc1)C(=O)OC)c1ccccc1
inactive: OVCAR-8 ovarian 50.2% | OVCAR-5 ovarian 105% | OVCAR-4 ovarian 84.4% | SK-OV-3 ovarian 95.7% | IGROV1 ovarian 81.2% | OVCAR-3 ovarian 61.7% | HS 578T breast 104% | NCI/ADR-RES ovarian 59.2% | T-47D breast 36.2%
active: RPMI-8226 leukemia -20.3%

C[N+]1(CCc2ccccc2)CCC(CCC2CC[N+](C)(CCc3ccccc3)CC2)CC1 (stereo not given)
inactive: RPMI-8226 leukemia 126% | OVCAR-8 ovarian 97% | OVCAR-5 ovarian 104% | OVCAR-4 ovarian 103% | SK-OV-3 ovarian 107% | IGROV1 ovarian 105% | OVCAR-3 ovarian 107% | HS 578T breast 103% | NCI/ADR-RES ovarian 105% | T-47D breast 102%

COc1ccc2nc(NC(=O)c3cc(-c4ccc(F)cc4)n4nc(-c5ccccc5)cc4n3)sc2c1
inactive: RPMI-8226 leukemia 83.5% | OVCAR-8 ovarian 53.5% | OVCAR-5 ovarian 85.6% | OVCAR-4 ovarian 59.1% | SK-OV-3 ovarian 67.6% | IGROV1 ovarian 101% | OVCAR-3 ovarian 67.9% | HS 578T breast 79.9% | NCI/ADR-RES ovarian 70.9% | T-47D breast 89.5%

CN(C)c1nc(-c2ccco2)n2nc(-c3ccco3)cc2n1
inactive: RPMI-8226 leukemia 65.1% | OVCAR-8 ovarian 92.8% | OVCAR-5 ovarian 108% | OVCAR-4 ovarian 80.1% | SK-OV-3 ovarian 98.7% | IGROV1 ovarian 72.4% | OVCAR-3 ovarian 92.9% | HS 578T breast 78.1% | NCI/ADR-RES ovarian 90.7% | T-47D breast 38%
